Assay results from PubChem BioAssay (NCI).
About 83,000 compounds went through this panel and 20% of them were active in at least one assay; those are over-represented in the sample as a whole.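 Interpretation: 100, growth as untreated; towards 0, rising growth inhibition; 0, no net growth; 0 to -100, cell death. Compounds scoring below 10 were considered active.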 Calls of active or inactive are those of the source.

Columns and labels:
Assay in all cases: NCI-60 one-dose screen, 48 h (100 = growth as untreated, 0 = no growth, -100 = all killed)
Details in all cases: 10 µM unless noted
SR leukemia = tested on: SR leukemia
OVCAR-8 ovarian = tested on: OVCAR-8 ovarian
OVCAR-5 ovarian = tested on: OVCAR-5 ovarian
OVCAR-4 ovarian = tested on: OVCAR-4 ovarian
SK-OV-3 ovarian = tested on: SK-OV-3 ovarian
IGROV1 ovarian = tested on: IGROV1 ovarian
OVCAR-3 ovarian = tested on: OVCAR-3 ovarian
HS 578T breast = tested on: HS 578T breast
NCI/ADR-RES ovarian = tested on: NCI/ADR-RES ovarian
T-47D breast = tested on: T-47D breast
BT-549 breast = tested on: BT-549 breast
MDA-MB-435 melanoma = tested on: MDA-MB-435 melanoma
SW-620 colon = tested on: SW-620 colon
MCF7 breast = tested on: MCF7 breast
HCC-2998 colon = tested on: HCC-2998 colon
KM12 colon = tested on: KM12 colon
HCT-116 colon = tested on: HCT-116 colon

Measured: growth

O=C(N/N=C/c1ccc(Cl)cc1Cl)c1ccccc1Nc1cccc(C(F)(F)F)c1
active: BT-549 breast -57.4%
inactive: SR leukemia 56.3% | OVCAR-8 ovarian 71.6% | OVCAR-5 ovarian 85.6% | OVCAR-4 ovarian 65.6% | SK-OV-3 ovarian 97.4% | IGROV1 ovarian 43.8% | OVCAR-3 ovarian 53.3% | HS 578T breast 49.3% | NCI/ADR-RES ovarian 73.4% | T-47D breast 83.4% | MDA-MB-435 melanoma 70.7% | SW-620 colon 84.4% | MCF7 breast 280% | HCC-2998 colon 88.2% | KM12 colon 79%

CC(=O)Nc1cc2c3c(cccc3c1)-c1ccccc1-2
inactive: SR leukemia 81.6% | OVCAR-8 ovarian 86.1% | OVCAR-5 ovarian 85.6% | OVCAR-4 ovarian 71.5% | SK-OV-3 ovarian 105% | IGROV1 ovarian 59% | OVCAR-3 ovarian 92.8% | HS 578T breast 112% | NCI/ADR-RES ovarian 84.5% | T-47D breast 75.4% | MDA-MB-435 melanoma 68.4% | SW-620 colon 99.7% | MCF7 breast 96.9% | HCT-116 colon 95.9% | HCC-2998 colon 87.8% | KM12 colon 51.1%

Nc1ccc2c(c1Br)Cc1ccccc1-2
inactive: SR leukemia 93.6% | OVCAR-8 ovarian 98.6% | OVCAR-5 ovarian 94.6% | OVCAR-4 ovarian 98.6% | SK-OV-3 ovarian 95.4% | IGROV1 ovarian 108% | OVCAR-3 ovarian 99.1% | HS 578T breast 95.4% | NCI/ADR-RES ovarian 100% | T-47D breast 87.8% | MDA-MB-435 melanoma 110% | SW-620 colon 98.1% | MCF7 breast 51% | HCT-116 colon 98.2% | HCC-2998 colon 99.1% | KM12 colon 103%

NS(=O)(=O)c1ccc(-n2ncc3c(NC4CCCCC4)ncnc32)cc1
inactive: SR leukemia 63.1% | OVCAR-8 ovarian 89.2% | OVCAR-5 ovarian 90.9% | OVCAR-4 ovarian 97.9% | SK-OV-3 ovarian 108% | IGROV1 ovarian 78% | OVCAR-3 ovarian 128% | HS 578T breast 98.8% | NCI/ADR-RES ovarian 88.6% | T-47D breast 80.4% | BT-549 breast 108% | MDA-MB-435 melanoma 92.5% | SW-620 colon 113% | MCF7 breast 116% | HCT-116 colon 93.6% | HCC-2998 colon 91.5% | KM12 colon 83.6%

Cc1nn2c(/C=C3/C(=O)Nc4cc(Cl)ccc43)c(-c3ccccc3)nc2s1
active: OVCAR-8 ovarian -25.2% | OVCAR-4 ovarian -85.6% | IGROV1 ovarian -23.5% | OVCAR-3 ovarian -71.6% | HS 578T breast -0.41% | T-47D breast -63% | MDA-MB-435 melanoma -14.8% | SW-620 colon -26.8% | HCT-116 colon -79%
inactive: SR leukemia 15.1% | OVCAR-5 ovarian 52.8% | SK-OV-3 ovarian 73.6% | NCI/ADR-RES ovarian 24.2% | BT-549 breast 15.4% | HCC-2998 colon 120% | KM12 colon 78.7%

O=C(NCCNC(=O)Oc1cccc2ccccc12)Oc1cccc2ccccc12
inactive: SR leukemia 97.8% | OVCAR-8 ovarian 100% | OVCAR-5 ovarian 105% | OVCAR-4 ovarian 96.4% | SK-OV-3 ovarian 94.5% | IGROV1 ovarian 65.2% | OVCAR-3 ovarian 86.5% | HS 578T breast 104% | NCI/ADR-RES ovarian 95.8% | T-47D breast 71.7% | BT-549 breast 105% | MDA-MB-435 melanoma 114% | SW-620 colon 102% | MCF7 breast 84.4% | HCT-116 colon 99.7% | KM12 colon 104%

Cc1cc(-c2ccccc2)cc(C)n1
inactive: SR leukemia 99.4% | OVCAR-8 ovarian 106% | OVCAR-5 ovarian 108% | OVCAR-4 ovarian 99.7% | SK-OV-3 ovarian 109% | IGROV1 ovarian 102% | OVCAR-3 ovarian 127% | HS 578T breast 111% | NCI/ADR-RES ovarian 110% | T-47D breast 114% | BT-549 breast 113% | MDA-MB-435 melanoma 105% | SW-620 colon 109% | MCF7 breast 93.5% | HCT-116 colon 104% | HCC-2998 colon 107% | KM12 colon 112%

Nc1ncnc2c1CN(Cc1ccccc1)CC2
inactive: SR leukemia 94.6% | OVCAR-8 ovarian 106% | OVCAR-5 ovarian 114% | OVCAR-4 ovarian 102% | SK-OV-3 ovarian 103% | IGROV1 ovarian 118% | OVCAR-3 ovarian 129% | HS 578T breast 119% | NCI/ADR-RES ovarian 104% | T-47D breast 105% | BT-549 breast 108% | MDA-MB-435 melanoma 107% | SW-620 colon 107% | MCF7 breast 93.6% | HCT-116 colon 102% | HCC-2998 colon 98.5% | KM12 colon 108%

CC(=O)Nc1c(Cl)cc2c(c1Cl)Cc1ccccc1-2
inactive: SR leukemia 101% | OVCAR-8 ovarian 102% | OVCAR-5 ovarian 85.4% | OVCAR-4 ovarian 100% | SK-OV-3 ovarian 113% | IGROV1 ovarian 93% | OVCAR-3 ovarian 105% | HS 578T breast 114% | NCI/ADR-RES ovarian 103% | T-47D breast 89.5% | BT-549 breast 98.8% | MDA-MB-435 melanoma 122% | SW-620 colon 103% | MCF7 breast 91.1% | HCT-116 colon 99.1% | HCC-2998 colon 107% | KM12 colon 97.2%
